# Screening results (PubChem BioAssay)
# Sampled rows, rich in hits. Any-hit rate of the full collection: about 7.3%.
# FMDV inh – antivirals against foot and mouth disease virus | AID 1159524 | Potency, µM (doses to about 57.9 µM), for the others: top-dose activity change, negative = inhibition, actives largely listed as inhibitors | FMDV antiviral cell-based qHTS | 1.2% of 410,000 active; calls by dose curve; tested in HEK293T cells; further: read-out not given here; potency means the concentration at half of the fitted maximal effect; nearly all actives have a fitted effect of over 45% in size
# VACV Venus inh – inhibitors of vaccinia virus (Venus reporter); Vaccinia virus Venus reporter expression, fluorescence; Potency, µM (series often up to 36.5 µM), for inactives: at the highest dose activity change, negative = inhibition, usual class: inhibitors; 0.46% of 330,000 active; calls by dose curve; tested in A549 cells; further: potency means the concentration at half of the fitted maximal effect; nearly all actives have a fitted effect of over 30% in size
# HCV inhibitor – HCV inhibition. Huh7.5.1 HCVcc-Cre infection, luciferase reporter, 44 h. Potency, µM (series often up to 41.8 µM), for the others: top-dose activity change, negative = inhibition, hits mostly inhibitors. 3.4% of 340,000 active; active means well fitted inhibition curve with a large enough effect; inconclusive means small, poorly fitted or top-dose-only effect, or another doubt; inactive means no such curve, though single readings can be large or run the other way; further: potency means the concentration at half of the fitted maximal effect
#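 Cells (1,000/well) were plated 4 h before compound, then infected with HCVcc-Cre virus (~0.5 moi). After 44 h further culture, infection was read as luciferase luminescence following a 15 min substrate incubation at room temperature.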
# HCMV inh – blocks human cytomegalovirus replication. HFF cells, HCMV-luciferase reporter, 72 h; active compounds read low. activity change, negative = inhibition, % at 57.5 µM. 4.5% of 410,000 active; in the data active means activity change below about -60%; inconclusive means no clear call, values can overlap the other calls; inactive means above about -39%
#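 Cell-based, HFFs, 1000 cells/well, 16 h 37C; cpds in DMSO + HCMV-luc, MOI 1 PFU/cell; 72 h 37C; OneGlo luminescence after 5 min RT; norm. to buffer vs Salinomycin 10uM.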
# VACV mCherry inh – vaccinia inhibition (mCherry reporter); AID 720579; Potency, µM (doses to about 36.5 µM), without a hit: at the highest dose activity change, negative = inhibition, hits mostly inhibitors; Vaccinia virus mCherry reporter infection, fluorescence; 0.63% of 310,000 active; calls by dose curve; tested in A549 cells; further: potency means the concentration at half of the fitted maximal effect; nearly all actives have a fitted effect of over 35% in size
# * hit, by the source's call; i = inactive; ? = inconclusive; · = no result shown; [ ] = dose if it differs, or a comment. On the % scale 0 is the no-effect control and ±100 the full control effect.
SMILES,FMDV inh,VACV Venus inh,HCV inhibitor,HCMV inh,VACV mCherry inh
COC(=O)c1ccc(Oc2nc(Nc3ccccc3)nc(N(C)C)n2)cc1,?,·,11.2µM*,-15.3,·
CCC(=O)N1CCc2cc(CNC(=O)c3cccc(N(C)C)c3)ccc21,2.8%,-11.4%,·,-23.8,-11.8%
COc1ccc(NC(=O)C2CCCNC2)cc1OCC(C)C (centres undefined),0.4%,-3.9%,?,9.7,-12.0%
O=[N+]([O-])c1ccc(/C=C/c2cc(Cl)nc3ccccc23)cc1,·,-17.5%,·,·,-24.2%
O=C(CNc1cccc(S(=O)(=O)N2CCCC2)c1)Nc1ccc(C(F)(F)F)cc1,-26.9%,-28.9%,10µM*,-69.2*,?
Cc1nnn(C23C[C@@H]4C[C@@H](CC(C(=O)N5CCN(c6ccccc6)CC5)(C4)C2)C3)n1,?,·,?,-86.8*,·
Cc1nn(C)cc1C(C)NC(=O)c1cc(COc2c(F)cccc2F)on1 (centres undefined),1.4%,·,-2.4%,-28.8,·
COc1cc(NC(=O)CSc2nc3ccccc3nc2Cc2ccc(Cl)cc2)cc(OC)c1,2.51µM*,-14.5%,·,0.0,-20.8%
Cc1cc2n(n1)C(c1cccs1)Nc1ccccc1-2 (centres undefined),-11.4%,-16.4%,2.82µM*,-19.0,-16.8%
O=C(CC1SC(N2CCCC2)=NC1=O)Nc1ccc(C(=O)NCCOc2ccccc2F)cc1 (centres undefined),28.6%,-10.9%,15.7%,26.5,-8.3%
CCN(CC)S(=O)(=O)c1cccc(C(=O)Nc2ccc(C#N)cc2)c1,25.1µM*,·,?,?,·
CCN(CC)CCCN1CC(O)=C(c2nc3ccccc3s2)C1=N,?,-20.2%,11.2µM*,77.5,·
O=C1OC(/C(=C\Nc2cc(Cl)ccc2O)[N+](=O)[O-])c2ccccc21 (centres undefined),-27.1%,-21.7%,-24.6%,-77.0*,?
CC(C)(C)c1ccc(OCC(=O)N2CCN(c3ccccn3)CC2)cc1,-27.3%,·,-15.5%,-94.3*,·
CC(C)(C)[C@H]1COC(=O)CC/C=C\C[C@@H](CC(=O)N(CCO)Cc2ccccc2)C(=O)N1,-17.7%,1.4%,-15.4%,20.1,-12.9%
O=C(NCCc1ccccc1)c1nccc2ccccc12,56.8%,-14.9%,-22.1%,41.9,i
Cc1cc(Nc2cc(F)ccc2C)n2ncnc2n1,-4.4%,-7.6%,16.1%,-17.2,-16.8%
CCOC(=O)c1c(-c2ccccc2)oc2cc(CN(C)C)c(O)c(CN(C)C)c12,6.2%,·,10µM*,-105.6*,·
O=C(c1ccccc1Oc1ccc(C(F)(F)F)cc1[N+](=O)[O-])N1CCOCC1,-25.4%,·,5.5%,-31.2,·
NC(=O)CC1(c2ccccc2)CCCCC1,-8.2%,-12.3%,·,-31.3,-14.1%
CCC(C)NC(=O)c1ccc2c(c1)N=C(C)c1cc(C)ccc1S2 (centres undefined),-18.0%,-20.4%,·,-71.5*,-22.8%
CCOc1ccc(C(=O)NCCc2ccc3c(c2)OCCO3)cc1,-16.9%,-9.0%,-8.6%,-3.5,-10.7%
COC(=O)c1cc(CNC(=O)c2cccc(F)c2)cc(NC(=O)c2ccccc2OC)c1,-9.7%,-1.3%,·,·,-4.8%
CCO[C@H]1c2c(ccc3ccc(=O)oc23)OC(C)(C)[C@@H]1O,-17.6%,-5.9%,2.82µM*,2.5,i
Cn1c(=O)c2c(-c3ccccc3)n3c(c2n(C)c1=O)C(c1ccccc1[N+](=O)[O-])Nc1ccccc1-3 (centres undefined),0.0%,-7.6%,·,-20.5,-22.0%
SMILES,FMDV inh,VACV Venus inh,HCV inhibitor,HCMV inh,VACV mCherry inh
CCOc1cc(C(=O)N/N=C/c2ccsc2)cc(OCC)c1OCC,1.6%,-16.2%,?,13.9,-29.4%
COc1ccc(CN(C2CC2)S(=O)(=O)c2ccccc2Br)cc1,?,-23.7%,?,?,-10.9%
C/C=C(/C)C(=O)O[C@@H]1c2c(ccc3ccc(=O)oc23)OC(C)(C)[C@@H]1OC(=O)/C(C)=C\C,?,-29.9%,22.4µM*,-29.4,-19.9%
CCn1cc(C(=O)NC2CCCc3c2cnn3-c2cccc(C)c2C)cn1 (centres undefined),·,·,·,-99.0*,·
Cc1cccc(C(=O)N2CCc3cc(CNC(=O)c4ccco4)ccc32)c1,28.2µM*,-23.1%,·,-38.3,-12.7%
COc1ccccc1C(C(=O)NC1CCCCC1)N(C(=O)c1csnn1)C1CC1 (centres undefined),25.5%,-16.4%,-0.1%,-26.7,-17.5%
COc1ccc(S(=O)(=O)N2CCC3CC2c2c(-c4ccc(C(F)(F)F)cc4)cccc23)cc1 (centres undefined),-2.6%,1.1%,·,-28.4,i
Cc1cc(C)n(CC(O)Cn2ccc3ccccc32)n1 (centres undefined),-11.3%,·,-13.7%,15.9,·
Cc1nc([N+](=O)[O-])cn1CC(O)c1ccc2c(c1)OCCCO2 (centres undefined),·,-8.8%,·,·,-4.8%
CC(C)NC(=O)N1[C@@H]2CN(C(=O)c3ccc(F)cc3)c3ccccc3[C@@H]2[C@@H]1CO,·,·,·,-6.1,·
COc1cccc(Cn2c(=O)c(-c3ccc(Cl)cc3)nc3cncnc32)c1,-15.1%,·,·,·,·
COc1ccc(NC(=O)C2CCCN(CCCc3ccccc3)C2)cc1OCC(C)C (centres undefined),-9.4%,·,?,-91.2*,·
c1ccc2c(CN3CCSCC3)cccc2c1,-9.6%,·,7.6%,1.2,·
O=C(Cn1c(SCc2ccccc2F)nc2ccncc21)Nc1ccccc1C(F)(F)F,31.1%,-0.2%,·,28.3,-0.8%
C=CCOc1ccccc1CN1CCC(n2nccc2NC(=O)c2ccccc2)CC1,-19.7%,-3.4%[7.34 µM],-2.5%,-25.7,-13.0%[7.34 µM]
Cn1c(N)c(C(=O)Nc2cccc(Cl)c2)c(=O)n(C)c1=O,5.2%,-14.8%,?,155.9,-14.0%
CC(=O)Nc1ccc(NC(=O)C2CCCN(C(=O)c3ccc(Cl)cc3)C2)cc1 (centres undefined),-14.5%,-8.9%,21.2%,-11.5,-20.3%
CC(=O)c1c(C)[nH]c(C(=O)OCC(=O)NCc2ccc(Cl)cc2)c1C,?,·,11.2µM*,-36.6,·
COc1ccc(NC(=O)CN(Cc2ccccc2)Cc2ccccc2)cc1S(N)(=O)=O,46.0%,-15.0%,21.2%,-62.3*,-3.1%
CCc1cccc2c(C(=O)CN3C(=O)NC4(CCCCCC4)C3=O)c[nH]c12,36.2%,?,2.51µM*,-86.6*,-12.2%
COc1cc(NC(=O)c2cc(-c3cccc(O)c3)on2)cc(OC)c1OC,?,-19.1%,11.2µM*,41.0,?
Cc1nn2c(=O)cc(COC(=O)c3ccc(NC(=O)c4cccc(Br)c4)cc3)nc2s1,17.8µM*,-26.5%,·,11.1,-7.2%
COCCCN1C(=O)C(=O)/C(=C(/O)c2ccc(OC)cc2)C1c1cccc(OC)c1 (centres undefined),-5.4%,-5.9%,12.8%,-102.3*,·
Cc1cccc2sc(NNC(=O)c3ccc(S(=O)(=O)N4CCCC(C)C4)cc3)nc12 (centres undefined),10µM*,?,2.82µM*,-71.7*,?
COc1ccc(CCNC(=O)CCCCCN2C(=O)c3ccccc3C2=O)cc1,0.8%,-16.8%,10.8%,-1.4,-0.6%
